Drawing on ChEMBL document CHEMBL3988442, “University of Dundee, Small-Polar-MMV Screening Library” (2021), this text covers Percent Effect for eight compounds.

For some of these results: Entries with a potency or affinity are not part of this list.

Common to all, as to parameters: scale not given: direction of the effect not stated beside the values
Test [1] has as its target Protein translocase subunit SecA (Escherichia coli (strain K12)) (UniProt P10408). The test is described as follows: Assay to Identify E. coli SecA ATPase Inhibitors. The format is functional. As to conditions: 30 µM.
For test [2], the target named is T1, Ubiquitin-activating enzyme e1, putative (Leishmania donovani (strain BPK282A1)) (UniProt E9BSI1).
T1 sequence (whole entry): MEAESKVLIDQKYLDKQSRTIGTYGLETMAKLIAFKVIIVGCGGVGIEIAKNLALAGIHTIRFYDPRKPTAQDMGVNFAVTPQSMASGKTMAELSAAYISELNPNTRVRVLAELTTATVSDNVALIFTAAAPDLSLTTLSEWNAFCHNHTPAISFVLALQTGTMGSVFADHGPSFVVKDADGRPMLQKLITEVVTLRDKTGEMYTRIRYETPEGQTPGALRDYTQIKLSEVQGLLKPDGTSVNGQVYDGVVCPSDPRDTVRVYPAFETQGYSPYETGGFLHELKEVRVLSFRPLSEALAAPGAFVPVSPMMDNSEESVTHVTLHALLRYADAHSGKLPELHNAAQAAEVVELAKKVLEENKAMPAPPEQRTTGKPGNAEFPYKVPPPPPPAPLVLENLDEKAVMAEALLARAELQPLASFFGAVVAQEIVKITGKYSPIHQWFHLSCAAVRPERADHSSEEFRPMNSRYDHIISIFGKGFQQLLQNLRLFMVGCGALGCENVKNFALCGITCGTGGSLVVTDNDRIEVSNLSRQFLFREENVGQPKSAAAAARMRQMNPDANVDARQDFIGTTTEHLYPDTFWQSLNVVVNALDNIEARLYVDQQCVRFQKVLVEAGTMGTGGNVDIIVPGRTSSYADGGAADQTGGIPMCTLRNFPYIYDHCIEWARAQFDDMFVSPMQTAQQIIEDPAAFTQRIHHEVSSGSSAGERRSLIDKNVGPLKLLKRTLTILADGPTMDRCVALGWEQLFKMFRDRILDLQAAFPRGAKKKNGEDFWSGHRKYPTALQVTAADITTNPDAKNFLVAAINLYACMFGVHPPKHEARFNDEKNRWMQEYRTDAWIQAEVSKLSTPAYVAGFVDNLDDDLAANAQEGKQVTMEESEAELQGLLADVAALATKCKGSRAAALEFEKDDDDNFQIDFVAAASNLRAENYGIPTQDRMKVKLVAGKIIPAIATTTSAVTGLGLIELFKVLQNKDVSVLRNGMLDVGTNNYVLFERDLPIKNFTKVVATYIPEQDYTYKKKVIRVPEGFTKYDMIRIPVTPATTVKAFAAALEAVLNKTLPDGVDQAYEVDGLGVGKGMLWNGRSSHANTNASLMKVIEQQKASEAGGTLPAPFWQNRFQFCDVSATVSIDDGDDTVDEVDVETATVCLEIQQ
The test is described as follows: Leishmania donovani Ubiquitin Activating Enzyme (LdE1). The format is functional. As to conditions: 30 µM.

The target of test [3] is AMP-activated protein kinase, AMPK (Homo sapiens) (UniProt P54646+O43741+P54619+Q9UGJ0+Q9Y478+Q13131+Q9UGI9). The test is described as follows: AMP-dependent Kinase enzyme assay. An in vitro enzyme assay that detects ADP turnover that is directly proportional to AMPK activity. This uses naive AMPK that is activated during the assay with MK-8722. The format is functional. The following applies: 30 µM.

For test [4], the target named is Sialic acid-binding Ig-like lectin 9 (Homo sapiens) (UniProt Q9Y336). The test is described as follows: Hs-Siglec9 ALPHAscreen SOP 20170721. As to conditions: 10 µM.
The subject of the next test is Trypanosoma cruzi. The test is described as follows: Trypanosoma cruzi phosphomannomutase and mannose-1-phosphate guanylyltransferase assay. The following applies: 10 µM. The format is functional.
Test [5] concerns the target T2, Arginase-2, mitochondrial (Homo sapiens) (UniProt P78540).
T2 sequence (whole entry): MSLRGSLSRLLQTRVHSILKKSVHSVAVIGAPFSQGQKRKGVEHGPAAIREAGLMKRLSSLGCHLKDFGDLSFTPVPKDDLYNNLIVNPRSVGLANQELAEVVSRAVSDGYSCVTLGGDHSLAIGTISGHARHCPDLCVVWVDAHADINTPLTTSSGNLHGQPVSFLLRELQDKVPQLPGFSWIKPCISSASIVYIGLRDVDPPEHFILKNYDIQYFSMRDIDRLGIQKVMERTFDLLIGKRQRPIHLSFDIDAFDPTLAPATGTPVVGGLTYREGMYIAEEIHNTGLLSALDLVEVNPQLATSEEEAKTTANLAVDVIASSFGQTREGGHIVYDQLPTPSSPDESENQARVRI
The test is described as follows: in vitro enzyme assay to detect the production of urea directly proportional to the activity of Arginase II. Further: in the data most compounds retested in dose-response had high values. The format is functional. The following applies: 33.3 µM.

Test [6] addresses T3, Proteasome subunit beta (Trypanosoma cruzi) (UniProt O96673).
T3 sequence (whole entry): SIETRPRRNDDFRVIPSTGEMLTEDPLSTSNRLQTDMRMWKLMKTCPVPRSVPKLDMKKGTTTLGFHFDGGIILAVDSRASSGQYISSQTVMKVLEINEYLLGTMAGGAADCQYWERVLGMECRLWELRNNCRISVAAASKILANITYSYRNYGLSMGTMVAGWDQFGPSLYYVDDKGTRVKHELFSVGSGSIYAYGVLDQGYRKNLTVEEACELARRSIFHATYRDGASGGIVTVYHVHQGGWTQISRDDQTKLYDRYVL
The test is described as follows: Trypanosoma cruzi proteasome chymotrypsin-like activity (TcProtChymo) assay. Further: in the data most compounds retested in dose-response had high values. The format is functional. The following applies: 9.37 µM.

Another test is filed under the species Homo sapiens. The test is described as follows: To identify inhibition of the IFN signalling (Jak-Stat) pathway via expression of an eGFP reporter gene under the control of an IFN-stimulated response element (ISRE) containing MxA promoter. The format is functional. The following applies: 30 µM.
Test [7] concerns the target T4, Tyrosyl-tRNA synthetase, putative (Trypanosoma cruzi (strain CL Brener)) (UniProt Q4DSP6).
T4 sequence (whole entry): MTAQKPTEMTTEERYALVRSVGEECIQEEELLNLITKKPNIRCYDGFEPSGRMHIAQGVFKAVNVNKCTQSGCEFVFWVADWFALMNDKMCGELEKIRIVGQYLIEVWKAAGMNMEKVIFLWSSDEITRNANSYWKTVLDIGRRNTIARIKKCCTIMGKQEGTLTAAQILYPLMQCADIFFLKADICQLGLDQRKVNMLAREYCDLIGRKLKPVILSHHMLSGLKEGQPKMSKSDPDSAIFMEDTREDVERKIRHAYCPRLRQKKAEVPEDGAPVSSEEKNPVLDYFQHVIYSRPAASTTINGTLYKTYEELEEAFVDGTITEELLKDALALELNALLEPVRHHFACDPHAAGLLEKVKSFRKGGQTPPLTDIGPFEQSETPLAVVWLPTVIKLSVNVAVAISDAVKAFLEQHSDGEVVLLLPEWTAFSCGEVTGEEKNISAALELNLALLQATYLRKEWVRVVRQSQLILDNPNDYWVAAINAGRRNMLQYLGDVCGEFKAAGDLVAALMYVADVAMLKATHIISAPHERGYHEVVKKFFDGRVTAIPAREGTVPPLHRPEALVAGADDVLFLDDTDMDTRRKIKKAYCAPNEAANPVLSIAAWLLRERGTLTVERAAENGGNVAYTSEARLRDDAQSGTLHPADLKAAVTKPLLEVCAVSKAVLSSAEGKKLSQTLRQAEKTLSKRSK
The test is described as follows: Trypanosoma cruzi tyrosyl tRNA synthetase (TcYRS) _High Tyrosine SOP. Further: in the data most compounds retested in dose-response had high values. The format is functional. As to conditions: 30 µM.

The target of test [8] is T4, Tyrosyl-tRNA synthetase, putative (Trypanosoma cruzi (strain CL Brener)). The test is described as follows: Trypanosoma cruzi tyrosyl tRNA synthetase (TcYRS) SOP. The format is functional. As to conditions: 30 µM.
Test [9] deals with Chromo domain-containing protein 1 (Saccharomyces cerevisiae (strain ATCC 204508 / S288c) (Baker's yeast)) (UniProt P32657). The test is described as follows: ScCHD-1 Enzyme Inhibition Assay. Further: in the data most compounds retested in dose-response had high values. The format is functional. The following applies: 30 µM.
Chain of Chromo domain-containing protein 1 (Saccharomyces cerevisiae (strain ATCC 204508 / S288c) (Baker's yeast)) (P32657 whole entry, the tested form may be a part): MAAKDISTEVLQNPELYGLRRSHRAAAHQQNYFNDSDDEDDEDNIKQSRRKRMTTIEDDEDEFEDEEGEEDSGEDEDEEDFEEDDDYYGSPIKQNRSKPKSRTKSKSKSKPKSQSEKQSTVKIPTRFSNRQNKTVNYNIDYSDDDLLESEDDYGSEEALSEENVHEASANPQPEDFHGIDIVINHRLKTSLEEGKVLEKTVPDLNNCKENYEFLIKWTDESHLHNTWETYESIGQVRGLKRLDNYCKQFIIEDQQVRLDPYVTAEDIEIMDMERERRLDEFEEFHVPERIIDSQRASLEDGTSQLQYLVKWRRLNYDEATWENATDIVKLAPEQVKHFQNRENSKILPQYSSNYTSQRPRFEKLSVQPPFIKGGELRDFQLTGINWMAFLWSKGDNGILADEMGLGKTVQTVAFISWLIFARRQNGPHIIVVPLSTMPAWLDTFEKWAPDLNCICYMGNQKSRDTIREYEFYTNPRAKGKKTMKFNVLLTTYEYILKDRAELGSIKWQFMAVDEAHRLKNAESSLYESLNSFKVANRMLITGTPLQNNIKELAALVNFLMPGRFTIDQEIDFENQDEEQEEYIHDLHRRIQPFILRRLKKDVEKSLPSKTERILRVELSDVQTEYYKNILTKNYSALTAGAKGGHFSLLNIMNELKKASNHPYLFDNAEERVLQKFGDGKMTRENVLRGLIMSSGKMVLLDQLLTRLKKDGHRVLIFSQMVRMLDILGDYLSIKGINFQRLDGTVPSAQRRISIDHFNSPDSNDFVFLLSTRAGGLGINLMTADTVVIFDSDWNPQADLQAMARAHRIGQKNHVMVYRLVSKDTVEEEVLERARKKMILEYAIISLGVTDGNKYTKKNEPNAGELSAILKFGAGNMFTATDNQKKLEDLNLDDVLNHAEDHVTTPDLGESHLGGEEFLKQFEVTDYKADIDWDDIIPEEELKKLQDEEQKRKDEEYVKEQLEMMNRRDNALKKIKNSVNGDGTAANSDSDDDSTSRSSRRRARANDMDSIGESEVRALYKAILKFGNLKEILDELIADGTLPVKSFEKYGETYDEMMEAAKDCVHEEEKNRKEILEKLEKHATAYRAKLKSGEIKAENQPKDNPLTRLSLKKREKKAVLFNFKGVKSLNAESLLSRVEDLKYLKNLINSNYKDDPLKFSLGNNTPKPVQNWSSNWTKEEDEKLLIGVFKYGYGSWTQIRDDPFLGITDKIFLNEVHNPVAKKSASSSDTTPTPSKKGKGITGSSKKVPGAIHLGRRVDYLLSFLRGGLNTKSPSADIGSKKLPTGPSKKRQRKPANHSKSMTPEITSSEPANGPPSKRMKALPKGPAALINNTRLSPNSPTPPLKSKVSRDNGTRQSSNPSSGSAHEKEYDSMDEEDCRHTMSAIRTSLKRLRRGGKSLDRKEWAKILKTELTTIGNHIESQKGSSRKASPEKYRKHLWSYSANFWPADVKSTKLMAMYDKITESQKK

Chain of Protein translocase subunit SecA (Escherichia coli (strain K12)) (P10408 whole entry): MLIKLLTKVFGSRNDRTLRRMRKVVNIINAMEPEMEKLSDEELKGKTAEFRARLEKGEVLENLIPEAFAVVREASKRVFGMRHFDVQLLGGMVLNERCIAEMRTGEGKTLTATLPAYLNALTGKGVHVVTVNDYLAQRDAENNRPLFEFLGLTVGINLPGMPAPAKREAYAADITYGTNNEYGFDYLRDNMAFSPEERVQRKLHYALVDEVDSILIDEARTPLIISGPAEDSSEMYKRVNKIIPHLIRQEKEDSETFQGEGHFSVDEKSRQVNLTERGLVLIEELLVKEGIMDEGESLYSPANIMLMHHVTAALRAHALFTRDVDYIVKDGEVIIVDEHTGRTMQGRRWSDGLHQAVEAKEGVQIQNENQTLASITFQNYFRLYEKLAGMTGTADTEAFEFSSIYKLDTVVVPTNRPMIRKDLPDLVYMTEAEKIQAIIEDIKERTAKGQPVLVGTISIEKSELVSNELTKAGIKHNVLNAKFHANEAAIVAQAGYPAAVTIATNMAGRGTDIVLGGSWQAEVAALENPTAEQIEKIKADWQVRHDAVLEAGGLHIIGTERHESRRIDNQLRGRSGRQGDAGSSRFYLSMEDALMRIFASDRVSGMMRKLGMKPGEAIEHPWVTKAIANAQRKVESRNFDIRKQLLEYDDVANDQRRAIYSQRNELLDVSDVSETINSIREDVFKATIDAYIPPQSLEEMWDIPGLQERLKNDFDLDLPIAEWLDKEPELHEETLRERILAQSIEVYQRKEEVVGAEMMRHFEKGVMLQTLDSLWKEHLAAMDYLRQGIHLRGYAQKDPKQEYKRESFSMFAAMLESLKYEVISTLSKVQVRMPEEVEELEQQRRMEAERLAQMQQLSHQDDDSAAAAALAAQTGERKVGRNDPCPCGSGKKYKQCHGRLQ
Chain of Sialic acid-binding Ig-like lectin 9 (Homo sapiens) (Q9Y336 whole entry): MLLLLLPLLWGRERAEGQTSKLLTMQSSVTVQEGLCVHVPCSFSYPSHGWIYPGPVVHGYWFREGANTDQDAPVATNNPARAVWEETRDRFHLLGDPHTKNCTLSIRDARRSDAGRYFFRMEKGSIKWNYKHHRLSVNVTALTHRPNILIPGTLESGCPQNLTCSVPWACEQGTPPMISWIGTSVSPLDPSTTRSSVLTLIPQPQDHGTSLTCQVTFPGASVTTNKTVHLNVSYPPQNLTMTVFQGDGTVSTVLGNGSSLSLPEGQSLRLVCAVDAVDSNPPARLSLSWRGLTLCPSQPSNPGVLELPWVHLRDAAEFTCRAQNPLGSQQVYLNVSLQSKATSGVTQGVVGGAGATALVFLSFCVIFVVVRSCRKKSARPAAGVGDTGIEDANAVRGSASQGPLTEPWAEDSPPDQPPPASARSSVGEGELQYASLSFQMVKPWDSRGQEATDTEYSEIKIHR

Consider `Cc1cc(CN(C)C(=O)NC2CCCN(c3ncccn3)C2)no1` (stereo not drawn), for which the Percent Effect in [1] was -1.33%; in [2], 5.26%; in test [3], 1.46%; in test [4], 4.34%; in the test on Trypanosoma cruzi it was 3.01%; in [5], -1.92%. In addition, the Percent Effect was 2.34% in [6]; -2.99% in the test listed under Homo sapiens; 9.31% in test [7]; 21.9% in test [8]; -10.3% in test [9].

For `CS(=O)(=O)N1CCc2nc(NC(=O)Nc3c(F)cccc3F)sc2C1`, the Percent Effect in test [1] was -4.94%; in [2] it was -11%; in [3], -0.62%; in test [4], -0.122%; in the test on Trypanosoma cruzi it was -5.49%; in [5], 0%. For the same compound, the Percent Effect came out at 4.97% in [6]; 1.79% in the test filed under Homo sapiens; 4.3% in test [7]; 12.5% in test [8]; 1.62% in test [9].

As to `Cc1cc(CN2CCN(c3nn4cc(C)nc4s3)CC2)on1`, the Percent Effect in test [1] is -0.836%; in [2] it was 16.5%; in test [3], 4.65%; in test [4], 3%; in the test on Trypanosoma cruzi, -0.923%; in test [5], 0.215%. Further, the Percent Effect in test [6] was 20.4%; in the test filed under Homo sapiens it was 6.94%; in test [7] it was 7.29%; in [8] it was 15.2%; in test [9], -20.7%.

`Cc1cccc(Nc2nccnc2C2CCCN2CC(=O)N(C)C)n1` (stereo not drawn): the Percent Effect in test [1] was -5.74%; in test [2], 8%; in test [3], -0.423%; in test [4], 3.06%; with Trypanosoma cruzi, 5.32%; in test [5], -3.5%. The Percent Effect in test [6] was -3.08%; in the test filed under Homo sapiens it was 1.25%; in test [7], 4.25%; in test [8], 6.41%; in [9], 3.88%.

As to `CCc1cc(N2CCSCC2)n2nc(C)c(C)c2n1`, the Percent Effect in test [1] was -2.37%; in test [2], 5.33%; in test [3], 2.1%; in test [4] it was 4.26%; in the test with Trypanosoma cruzi, -4.97%; in [5] it was 1.04%. Besides, the Percent Effect was 26.7% in test [6]; 15.8% in the test listed under Homo sapiens; -2.73% in test [7]; 6.17% in test [8]; -6.13% in test [9].

As for `CN(C)CCO[C@@H]1CC[C@H]2[C@H]1OCCN2C(=O)CCc1ccccc1`, the Percent Effect in test [1] is -1.21%; in [2] it was 2.67%; in test [3] it was -7.4%; in [4] it was -1.11%; with Trypanosoma cruzi, -2.7%; in test [5], -57.5%. In addition, the Percent Effect in test [6] was 0.171%; in the test filed under Homo sapiens it was -1.39%; in test [7], 0%; in test [8], 2.5%; in [9], -6.72%.

With `CCC1=N[C@@]2(CC[C@@H]3CN(S(=O)(=O)CC)C[C@@H]32)C(=O)N1CC(C)C`, the Percent Effect is -2.87% in [1]; 2.6% in test [2]; -1.61% in test [3]; 11.1% in test [4]; -0.493% with Trypanosoma cruzi; -1.94% in [5]. Further, the Percent Effect in test [6] was 0.348%; in the test filed under Homo sapiens, 18.4%; in test [7] it was 2.12%; in test [8], 8.97%; in [9] it was -4.63%.

As for `Cn1cnnc1CNC(=O)Nc1cc(C(F)(F)F)c[nH]c1=O`, the Percent Effect in test [1] was -4.28%; in test [2], 7.89%; in test [3], -0.726%; in test [4] it was 8.28%; with Trypanosoma cruzi, 1.5%; in [5] it was -0.383%. Also, the Percent Effect in test [6] is 3.84%; in the test listed under Homo sapiens, 2.52%; in test [7], 2.45%; in test [8], 7.32%; in test [9], -7.82%.
